Assay results as given in article PMC12136788.
Whole data set: some 24,000 sequences, median “enrichment r” near 0.99, cut for the highest 2% near 3.7. Only a selection was taken, and the highest values are over-represented in it overall.

T1: UNK ZnF1-3 (human, UniProt Q9C0B0 31-174)
T1 sequence: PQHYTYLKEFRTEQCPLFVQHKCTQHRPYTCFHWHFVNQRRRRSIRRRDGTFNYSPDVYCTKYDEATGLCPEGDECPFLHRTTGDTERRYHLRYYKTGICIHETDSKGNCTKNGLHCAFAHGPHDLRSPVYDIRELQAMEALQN

B1: chr4:25749455:25749456:-_ENSG00000091490_ENST00000264868|hu_hu|hu_hu_hu_mus_False|48_68 (ssRNA)
RNA: GGGAGUUCUACAGUCCGACGAUCGCACUAUGACCUCUAGAAAAAUCCACAGGGGGAAAAAAUGUAAACCAAUUUACAAUGUUAUCGCCCUCCCUGCGUGUGGAGUGUUUGUCUCAAGGCUCCUUCUAGCUGCUGGAUUUGGGACAACAGAGGAUUGAGCAUCA
B2: chr17:25064881:25064882:-_ENSMUSG00000024163_ENSMUST00000117509|mus_mus|FALSE|FALSE (ssRNA)
RNA: GGGAGUUCUACAGUCCGACGAUCAUAAUGUUCUACCUGGAUCUGGAGUUCUUUCUUCUCUUGUUCCAAGGCAUCUUCAAAUUCGAUGAAUUUCUCCUCGGCCUGUUUGCGCAGCGCCUUCUCGCGCUCGUAUUGCGUGAGCAGCAACAGAGGAUUGAGCAUCA
B3: chr3:51263940:51263941:+_ENSMUSG00000063273_ENSMUST00000029303|mus_hu|FALSE|FALSE (ssRNA)
RNA: GGGAGUUCUACAGUCCGACGAUCGUAAAAUGGAUGCUGUCGAAGUACAUCUUCUAGUUUUAAUAAGUCCACAUAUGAUCUAAGGGUAAUCUUCCUCAUACAGUAUGUAUGAAAGUCAAACUGGUCAUCAGUGAUUUCUAUAAACAACAGAGGAUUGAGCAUCA
B4: 136207635_136207755_6660_3pUTR_ENSMUSG00000028664_ENSMUST00000105845|mouse|control|control (ssRNA)
RNA: GGGAGUUCUACAGUCCGACGAUCGUAUAAGUGUUCUCUGCUACUCUUGUGUCUGCUCAGAAGCAGUGGGUCUAGCACUAAGGAUGUCACUAUUGACCAUAACUUCUUUCCUAGAGAUAAGGUCUUAUGUGGCCCAGGCUGGCUCAACAGAGGAUUGAGCAUCA
B5: chr6:114281168:114281169:-_ENSG00000196591_ENST00000368632|hu_hu|hu_hu_hu_mus_True|8_108 (ssRNA)
RNA: GGGAGUUCUACAGUCCGACGAUCUUCCAUUUUUCUGUAUAAACCAUAAUUUAGCAGCAAGUUAUGAGUCAUCCGGAUUCUAUGAGGCUUCAUGGGAUGACCCUGGCCAUAAUAAUAAUUGCCAAUAUCACAGAUUCAGUAGUACAACAGAGGAUUGAGCAUCA
B6: chr15:81824118:81824119:-_ENSMUSG00000022472_ENSMUST00000152227|mus_mus|motif|central (ssRNA)
RNA: GGGAGUUCUACAGUCCGACGAUCGAAGGGAACCUUAAGGUCCCUCUGGAAUCUGGAGUCUAGAUCAUAGACUUCGGGGCGGUUGCUGCCCAUGAAAUCCUAGCAGCAUAUCAUUAAGAAAACGCCCACUCACACCCCAACCACCAACAGAGGAUUGAGCAUCA
B7: chr2:55200753:55200754:-_ENSG00000115310_ENST00000317610|hu_hu|motif|central (ssRNA)
RNA: GGGAGUUCUACAGUCCGACGAUCUUGGAUUUUAGCCAUAGCAUCUUUAACAUUCUUAUUUGCAAGUCCUAGAUAAUGAUCGGUCUGUGCCUGAUGCCGUUCAUAAAUAACAGGAACACUGAAGAGUGAAAUGAGAGCCAAAAUCAACAGAGGAUUGAGCAUCA
B8: chr1:135034296:135034297:+_ENSMUSG00000046062_ENSMUST00000052529|mus_hu|FALSE|FALSE (ssRNA)
RNA: GGGAGUUCUACAGUCCGACGAUCUAGCCUAACAUAGACAGGCCAAAUCAUUGAAAUAAAAAAAAUAUAGAAAAACAUAAAAGCCCAUUAACUUCUGAAUUUUGGGAAAGAAACAAGAAAGAGCCCAAAGUUUUCAGAUAGGCACAACAGAGGAUUGAGCAUCA
B9: 14087313_14087433_2671_3pUTR_ENSG00000147862_ENST00000380959|human|control|control (ssRNA)
RNA: GGGAGUUCUACAGUCCGACGAUCGGGAAAAUAAAUUCGUUCAAAAUUAUUUUAAAUUCUUUUUAAUCCCCUCAAUUUAGAGUCCAAGGGCUGAAGGACUUAUAAUCAUGAUUCCCCUUUAGAUAUAAAUUUAUAAAUUGCACUCAACAGAGGAUUGAGCAUCA
B10: chr17:73267850:73267851:+_ENSMUSG00000024063_ENSMUST00000024857|mus_mus|FALSE|FALSE (ssRNA)
RNA: GGGAGUUCUACAGUCCGACGAUCGAAAUAUACAGACAUGAAGUCCUAGGGGAGGCUGACCCACGCCCUUGUGAUUAAGAAAAACAAAACAAAACAAAACAAACAAACAAACAAAAAAAAACCAGUCACUGAGUCCUGAAUGAGCAACAGAGGAUUGAGCAUCA
B11: 61064472_61067304_1030_3pUTR_ENSG00000119541_ENST00000238497|human|control|control (ssRNA)
RNA: GGGAGUUCUACAGUCCGACGAUCUUCGUUUCUCAAAUCUUCGCCUAAUGGCAGAAUCCAGAACCCAGGGUAUAUUUGUAGCUCCCAGAACCAAAAUUCCAUCAUUGUCUACACCAACCCCUUGCAUUUGCACUAGGAACUCCGCAACAGAGGAUUGAGCAUCA
B12: chr1:53517203:53517204:+_ENSG00000116171_ENST00000408941|hu_mus|FALSE|FALSE (ssRNA)
RNA: GGGAGUUCUACAGUCCGACGAUCUCAGGAAGAGCUGUUUUAAUUUUCUUUUUAAAUCUUCCAAAAGCAUAUUUUUAUCCCAAACCUAAAUUAUAACAAAUAGCAUUAGAAUUAGAAAAACUUGGAAGAAAGAUAAAUGCAGACCAACAGAGGAUUGAGCAUCA
B13: chr10:114190419:114190420:-_ENSG00000023041_ENST00000369405|hu_hu|FALSE|FALSE (ssRNA)
RNA: GGGAGUUCUACAGUCCGACGAUCGGGCAGGAAUUCAAAGGCAUAUGCAGAAUGGCUUCUCCAUUUCAAAAUGGUAAUAAAAAUAUUUAAAUCAUGGCACUAGGGCACCUUUGAGGAAAAGAACAUCUUAACCAGAGUAGGCUCCAACAGAGGAUUGAGCAUCA
B14: chr11:60965389:60965390:-_ENSMUSG00000042506_ENSMUST00000041683|mus_hu|FALSE|FALSE (ssRNA)
RNA: GGGAGUUCUACAGUCCGACGAUCCAGCUCCUCAAAAUGGAAGGGGAAAGGAAGAGUAAACAUCUUGGUAAAUAAAGUCUCCAACCACAGCACAGUCAUUGGAAUUUUUUUCUUCAUUUUUAUUUUCAAACUUACAGUAAACAACAACAGAGGAUUGAGCAUCA
B15: chr6:38652254:38652255:-_ENSG00000124767_ENST00000373365|hu_hu|hu_hu_hu_mus_False|1_78 (ssRNA)
RNA: GGGAGUUCUACAGUCCGACGAUCCGAGAACUUCAUAGCAGGGAAGUCAAGCUUCUGGAUUAGCGUCAGUCCAAGAACCCUCGUAUAAAAAUCCAGGGACUUCUUAGGAUCCUUAAUUCUUAGCAUCGUUUGCUGCAAUAGAAACAACAGAGGAUUGAGCAUCA
B16: chr5:180275300:180275301:-_ENSG00000196670_ENST00000512132|hu_mus|motif|central (ssRNA)
RNA: GGGAGUUCUACAGUCCGACGAUCAGUUGUGAUCUUCCUACCACAAACCAUUACUGUUAAGUCUAUAAUUCAUGACCCACGGAUAAACUGAUAUUCCCUGAAACCAUCCUCUCCCUGAAUUUGCCUGUUGGAGGCCCUUCUUGGCAACAGAGGAUUGAGCAUCA
B17: chr20:33097842:33097843:+_ENSG00000078747_ENST00000374864|hu_hu|motif|central (ssRNA)
RNA: GGGAGUUCUACAGUCCGACGAUCAAAAAUAUUAAAUAGCCAAGCCCUAUAGAACUAGGGCCAGGGCUACUUCAAAUAUAACGGUUCUGUAUUUUAAAAAUAUAGGGCAGAAAGCCUUUUGGGUGAUAUUUAUAUAUUUUCACACAACAGAGGAUUGAGCAUCA
B18: chr10:114798999:114799000:-_ENSMUSG00000069520_ENSMUST00000092170|mus_mus|motif|central (ssRNA)
RNA: GGGAGUUCUACAGUCCGACGAUCUCAUCUUUAUAUACCUUUUGCACGUAGUGUCGUCACUAUCUGUCAUGGAAAAUAGAGCGGCGAGCACAUCUUCCACCAACCGAACGACAAAAUAGAAUCGUAAAUCCAAAACGUCUAGUCCAACAGAGGAUUGAGCAUCA
B19: chr1:225977196:225977197:+_ENSG00000143742_ENST00000304786|hu_mus|FALSE|FALSE (ssRNA)
RNA: GGGAGUUCUACAGUCCGACGAUCAUUCCGUUUCCAAAAAUAAAGGUUUUCUAACUGGAAACCCCGACAUUCCUACUCUCUAAAGCAAACUUUAGGACGCAGGCUGGUCUCUCGGCUUUGACAGCUCCAUUACGUAAGUAUAUCCAACAGAGGAUUGAGCAUCA
B20: 29117783_29124966_335_CDS_ENSG00000163811_ENST00000407426|human|control|control (ssRNA)
RNA: GGGAGUUCUACAGUCCGACGAUCUUUUACUGUGCUGUAUAAUAAAAUGCUACCAACUGCUGUGCCAAGAGCCAAUAAGUCAGUCUGGUUACUCAUUCCUACAGCUUCUGAUUUCCUUUUUUUCCUCUGGGGACUUUCCUUGGCCAACAGAGGAUUGAGCAUCA
B21: chr7:141450121:141450122:+_ENSG00000106028_ENST00000265304|hu_mus|hu_hu_hu_mus_True|18_38 (ssRNA)
RNA: GGGAGUUCUACAGUCCGACGAUCUCAUCCGUUCUAUGCCUUUUCUUUUGUCUGGUCACUCAGAAAUAUAAUGUUAUCAGCUAUGAUUGUUGUUGCUUGUCGCCUCACAUUGUUUUUAUCCAUGUAUUCGCCAUAGUCCACUUUCAACAGAGGAUUGAGCAUCA
B22: chr4:115894766:115894767:+_ENSMUSG00000028698_ENSMUST00000030464|mus_hu|mus_mus_mus_hu_True|18_98 (ssRNA)
RNA: GGGAGUUCUACAGUCCGACGAUCUUCCACACGGAAAGUACUUGGGGGUUUUCCAACGGCCAGUACCAGUCCGGCCAAACUACCCGAACAGGGUCCUCCCCCUCUCUCCUACAGAACUAAAGCACCCGCCCCCGAACUUUCAAGCAACAGAGGAUUGAGCAUCA

Molecular target: T1, UNK ZnF1-3
Test: nsRBNS (natural sequence RNA bind-n-seq); RBNS binding buffer (assumed for nsRBNS): 25 mM Tris pH 7.5, 150 mM KCl, 3 mM MgCl2, 0.01% Triton X-100, 500 ug/ml BSA, 20 U/ml SUPERase-In, 4 C; UNK is unkempt and MSI1 is Musashi-1; names of the RNAs are library labels; protein concentration not given here; high values mean tight binding

Q: For B1, which binding signal is on record?
A: 1.03 enrichment R

Q: With B2 as the binder, how does the binding signal read?
A: 0.355 enrichment R

Q: How did the binding signal turn out when B3 was run?
A: 0.873 enrichment R

Q: For B4, which binding signal is on record?
A: 0.733 enrichment R

Q: With B5 as the binder, how does the binding signal read?
A: 1.03 enrichment R

Q: How did the binding signal turn out when B6 was run?
A: 1.07 enrichment R

Q: For B7, which binding signal is on record?
A: 1.53 enrichment R

Q: With B8 as the binder, how does the binding signal read?
A: 11.8 enrichment R

Q: For B9, which binding signal is on record?
A: 4.87 enrichment R

Q: Which binding signal does the source give for B10 here?
A: 4.8 enrichment R

Q: For B11, which binding signal is on record?
A: 1.29 enrichment R

Q: With B12 as the binder, how does the binding signal read?
A: 1.47 enrichment R

Q: B13 was tested. Which binding signal did it give?
A: 4.18 enrichment R

Q: For B14, which binding signal is on record?
A: 2 enrichment R

Q: For B15, which binding signal is on record?
A: 1.08 enrichment R

Q: B16 was tested. Which binding signal did it give?
A: 0.806 enrichment R

Q: With B17 as the binder, how does the binding signal read?
A: 0.982 enrichment R

Q: Which binding signal does the source give for B18 here?
A: 0.824 enrichment R

Q: Which binding signal does the source give for B19 here?
A: 0.892 enrichment R

Q: With B20 as the binder, how does the binding signal read?
A: 0.828 enrichment R

Q: For B21, which binding signal is on record?
A: 0.364 enrichment R

Q: Which binding signal does the source give for B22 here?
A: 1.44 enrichment R
